DAX1 inh-1 = blocks DAX1 repression of SF-1 activated StAR promoter. HEK293T StAR-luciferase reporter, SF-1/DAX-1 repression relief. AID 652010. 370,000 compounds, 1.1% hits. inhibition, % at 6.8 µM;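 active = inhibition above the mean over all tested compounds plus 3 SD, cut at about 3.6% in these data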;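 also: 0% = DAX-1 cells with DMSO and 100% = cells lacking DAX-1 with DMSO; higher inhibition means more luminescence from relief of DAX-1 repression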
GAA850 FXN act = frataxin GAA850 promoter activation. HEK293 lucGAA850 FXN promoter luciferase reporter, 24 h; percent of 10 µM SAHA response. activation, % at 6 µM. 360,000 compounds, 0.56% hits. AID 540364;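 active = activation above the average of all compounds screened plus 3 SD, cutoff fixed separately per campaign, cut at about 7.5% in these data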;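 also: 0% = DMSO wells and 100% = 10 µM SAHA wells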
DAX1 inh-2 = NR0B1 (DAX1) inhibition | P51843 | HEK293 Gal4-DAX1 luciferase reporter, luminescence | inhibition, % at 6.75 µM | 340,000 compounds, 0.99% hits;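 active = inhibition above the mean over all tested compounds plus 3 SD, cut at about 4.2% in these data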;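 also: 0% = DAX1-transfected cells with DMSO and 100% = empty-vector control cells with DMSO; inhibition shows as a rise in luminescence from relieved DAX1 repression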
ssDAF12 agonist = S. stercoralis DAF-12 activation, primary screen. HEK293 ssDAF-12/GRIP1 lit1-tk-luc reporter, luminescence; % of 3 µM dafachronic acid response. activation, % at 6.8 µM. 370,000 compounds, 1% hits. AID 652126;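 active = activation above the mean over all tested compounds plus 3 SD, cut at about 0.9% in these data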;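 also: 0% = DMSO-only wells and 100% = 3 µM delta7-dafachronic acid wells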
hcDAF-12 act = H. contortus DAF-12 activation, primary screen | AID 652067 | 370,000 compounds, 1.4% hits | HEK293 hcDAF-12 lit1-tk-luc reporter, luminescence; 0% DMSO, 100% Δ7-dafachronic acid | activation, % at 6.8 µM;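 active = activation above the mean of all tested compounds plus 3 SD, cut at about 5.5% in these data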;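 also: 100% = response to 3 µM Δ7-dafachronic acid high control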
hgDAF-12 ag = activates the H. glycines DAF-12 receptor ligand-binding domain | activation, % at 6.8 µM | AID 687014 | HEK293 GAL4-hgDAF12 UAS-luciferase reporter, agonist luminescence; normalized to butyrate control | 370,000 compounds, 1.8% hits;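 active = activation above a cutoff set at the mean of all screened compounds plus 3 SD, cut at about 10% in these data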;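 also: 0% = DMSO wells and 100% = sodium butyrate wells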
DAX1 conf = confirmation of human DAX1 (NR0B1) inhibitors. shares compounds with DAX1 inh-1. HEK293T StAR-promoter luciferase reporter, SF-1/DAX-1 repression. inhibition, % at 6.8 µM. 2,400 compounds, 87% hits. AID 652134;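 active = inhibition above the average of every tested compound plus 3 SD, cut at about 3.8% in these data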;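 also: 0% = DAX-1 cells with DMSO and 100% = no DAX-1 control cells with DMSO; active compounds raise luminescence by relieving repression of the StAR reporter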
Target sequence (P51843 whole entry, looked up): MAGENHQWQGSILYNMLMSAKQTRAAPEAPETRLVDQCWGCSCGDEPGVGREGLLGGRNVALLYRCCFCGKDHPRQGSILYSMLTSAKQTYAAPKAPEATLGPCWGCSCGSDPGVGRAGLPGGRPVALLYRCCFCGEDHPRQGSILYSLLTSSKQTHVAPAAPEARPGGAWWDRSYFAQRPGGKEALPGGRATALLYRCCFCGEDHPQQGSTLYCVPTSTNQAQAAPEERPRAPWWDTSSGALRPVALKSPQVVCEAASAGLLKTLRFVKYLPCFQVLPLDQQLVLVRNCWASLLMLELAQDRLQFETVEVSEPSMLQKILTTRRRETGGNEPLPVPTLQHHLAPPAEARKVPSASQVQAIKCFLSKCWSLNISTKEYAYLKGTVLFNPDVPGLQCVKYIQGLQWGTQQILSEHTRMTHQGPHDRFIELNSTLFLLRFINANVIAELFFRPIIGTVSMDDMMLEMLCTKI
SF1 mutant ctr = counter-screen for DAX1 inhibitors: nonselective inhibitors with SF-1 AF2 mutant | shares compounds with DAX1 inh-1 | HEK293 StAR-luciferase, luminescence | inhibition, % at 6.8 µM | 2,400 compounds, 78% hits | AID 652136;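 active = inhibition above the mean of all tested compounds plus 3 SD, cut at about 3% in these data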;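 also: 0% = DAX-1 transfected cells with DMSO and 100% = cells without DAX-1 with DMSO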
Active calls of the source: *; . = not tested or not shown. An excerpt weighted towards active compounds, which were near 4.5% of everything screened.

SMILES	DAX1 inh-1	GAA850 FXN act	DAX1 inh-2	ssDAF12 agonist	hcDAF-12 act	hgDAF-12 ag	DAX1 conf	SF1 mutant ctr
CC(=O)N(C)c1ccc(N=Nc2ccc3ncccc3c2)cc1	5.5*	2	1	1	5.7*	12*	10*	3.7*
Cn1cnc2cc(NC(=O)c3cccs3)ccc21	4.6*	3	5.7*	-1	4	7	3.8*	3.7*
Cc1c(C(=O)Nc2ccccn2)sc2nc3n(c(=O)c12)CCC3	8.8*	3	1	0	5	7	9.8*	6.1*
CCOc1ccc(NC(=O)NC2CCCCCCC2)cc1	9.8*	4	3	0	5	12*	9.0*	4.0*
O=C(NNC(=O)c1cccs1)c1ccc(F)cc1	1	5	0	0	1	1	.	.
COc1cc(C)ccc1OCc1cc(C(=O)N2CCN(C3CCCCC3)CC2)no1	5.7*	6	1	0	3	11*	5.7*	3.8*
O=C(Nc1ccc(N2CCCC2)cc1)c1ccccc1F	4.5*	5	0	0	5	13*	7.1*	3.5*
Cc1ccc(NC(=O)C2CC(=O)N(Cc3ccccc3)C2)nc1 (stereo unspecified)	-1	1	0	0	0	5	.	.
CCCC[C@H]1C2CC(OC(=O)Nc3ccccc3OC)C(C2)[C@H]2CCCCN21 (stereo partly specified)	1	.	.	0	0	0	.	.
COc1ccc(-c2cnc3c(NC=O)cc(-c4ccccc4OC)cn23)cc1OC	11*	-3	.	-2	-3	0	30*	-8
COCCN(C(=O)CCC(=O)Nc1cccnc1)C(C(=O)NC1CCCCC1)c1ccccc1 (stereo unspecified)	0	-2	1	-1	-2	-1	.	.
OC[C@@H]1CC[C@@H](Cc2ccc(-c3ccccc3)cc2)O1	5.6*	4	2	0	4	10	6.7*	4.8*
Cn1ccc(C(=O)NC(=S)Nc2ccc([N+](=O)[O-])cc2O)n1	8.3*	1	2	0	2	5	10*	5.8*
COC(=O)[C@]12C[C@H](CC(=O)N3CCN(C(=O)c4ccco4)CC3)C(=O)N(Cc3cccc4ccccc34)C1=C[C@H](C1CCCC1)O[C@@H]2C	-1	.	.	-1	-1	-4	.	.
Cc1ccc(NC(=O)OC[C@@H]2CSCCS(=O)(=O)N2)cc1	2	.	.	0	2	2	.	.
COC(=O)C[C@@H]1CC[C@@H]2[C@@H](COc3ccc(NC(=O)Nc4ccccc4)cc3C(=O)N2C)O1	-1	.	.	-1	-1	-4	.	.
CC(C)C[C@@H](CN1CCC[C@@H]1CN1C(=S)NC[C@@H]1Cc1ccc(O)cc1)N1C[C@H](Cc2ccc(O)cc2)N(CCc2ccccc2)C1=S	4.7*	.	.	-2	0	-1	-1	1
O=C(N/N=C\c1cn(-c2ccccc2)nc1-c1ccccc1)c1ccc2c(c1)OCO2	0	1	0	-1	1	2	.	.
CCc1cc2c(nc1CC)CCCN2S(=O)(=O)c1cccs1	1	.	.	-1	-2	-2	.	.
COC(=O)c1ccccc1NC(=O)c1onc(C)c1Cl	0	1	1	-1	0	3	.	.
Cc1ccc(-c2ccc(SCC(=O)Nc3cc(C)on3)nn2)cc1	0	-1	0	-2	0	2	.	.
O=C(NCCc1ccc(F)cc1)c1ccc([N+](=O)[O-])cc1	6.7*	5	2	-1	2	9	7.3*	3.9*
O=C(Nc1ccc(S(=O)(=O)Nc2ccccc2)cc1)C1COc2ccccc2O1 (stereo unspecified)	-1	1	-2	-2	-3	-2	.	.
